According to PubChem BioAssay:
Calls of active or inactive are those of the source.

Columns and labels:
[1] = test system: PRMT1 (protein arginine N-methyltransferase 1); assay: small molecules binding arginine methyltransferase PRMT1 – biochemical, small-molecule microarray, 635 nm fluorescence, primary screen (AID 1088); conditions: higher = more signal;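 also: binding of Prmt1 protein to compounds spotted on small-molecule microarray slides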
[2] = growth effects on S. cerevisiae YJM789 – YJM789 clinical isolate, OD600, 24 h, basal, primary screen (AID 1089); conditions: higher = more signal, called active from +8 up or from −8 down;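 also: growth of clinical yeast isolate S. cerevisiae YJM 789 seeded 1000 cells per well; test concentration not given here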
[3] = S. pombe growth modifiers, basal conditions – strain 972, OD600, 24 h, no modulator, primary screen (AID 1090);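 also: basal condition with compound alone and no growth modifier present; test concentration not given here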; conditions: S. pombe 972 growth, higher = more signal, called active from +8 up or from −8 down
[4] = budding yeast growth modifiers under rapamycin – strain BY4716, OD600, 96 h, primary screen (AID 1091); also: test concentration not given here; conditions: S. cerevisiae BY4716 + rapamycin, higher = more signal, called active from +8 up or from −8 down
[5] = target: Torsin-1A-interacting protein 2 (Homo sapiens) (UniProt Q8NFQ8); assay: small molecules binding lysate-expressed LULL1 – cell lysate, human LULL1 lysate, 635/667 nm fluorescence, primary screen (AID 1092); conditions: small-molecule microarray, hLULL1 lysate binding, 635 nm fluorescence; higher = more signal;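 also: probe is lysate of COS7 cells overexpressing human LULL1; score merges per-feature 667 nm fluorescence with signal-to-noise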
Chain of Torsin-1A-interacting protein 2 (Homo sapiens) (Q8NFQ8 whole entry, looked up): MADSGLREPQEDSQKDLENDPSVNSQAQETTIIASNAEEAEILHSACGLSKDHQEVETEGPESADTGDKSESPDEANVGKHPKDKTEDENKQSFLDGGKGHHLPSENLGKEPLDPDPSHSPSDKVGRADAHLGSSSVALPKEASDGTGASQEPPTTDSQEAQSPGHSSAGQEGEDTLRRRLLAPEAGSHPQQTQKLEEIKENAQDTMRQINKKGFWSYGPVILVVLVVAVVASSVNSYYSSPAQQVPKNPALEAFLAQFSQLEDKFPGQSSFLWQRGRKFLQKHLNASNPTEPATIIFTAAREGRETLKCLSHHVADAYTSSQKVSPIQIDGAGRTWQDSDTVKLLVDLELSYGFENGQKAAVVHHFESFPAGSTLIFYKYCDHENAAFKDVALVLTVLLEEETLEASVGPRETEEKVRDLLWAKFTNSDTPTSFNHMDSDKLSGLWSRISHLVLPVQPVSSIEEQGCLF

[6] = optical density change of DRC41 E. coli – strain DRC41, OD650, 24 h, E. coli filamentation project, primary screen (AID 1093);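 also: MC1000 strain lacking acrAB efflux and sulA so SOS filamentation is blocked; test concentration not given here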; conditions: E. coli DRC41 growth, higher = more signal, called active from +8 up or from −8 down
[7] = probe aLefty2 binding to arrayed compounds – biochemical, biotinylated probe, 635/667 nm fluorescence, primary screen (AID 1094); conditions: small-molecule microarray, higher = more signal;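 also: score merges spot fluorescence near 667 nm with spot signal-to-noise ratio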
[8] = test system: Noggin (protein binding on small-molecule microarray); assay: small molecules binding Noggin protein – biochemical, 635/667 nm fluorescence, primary screen (AID 1095); conditions: 635 nm fluorescence, higher = more signal;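 also: score merges 667 nm feature fluorescence with signal to noise over triplicate slides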
[9] = target: Neurogenic locus notch homolog protein 3 (Homo sapiens) (UniProt Q9UM47); assay: small molecules binding NOTCH3 protein – biochemical, 635/667 nm fluorescence, primary screen (AID 1096); conditions: small-molecule microarray, 635 nm fluorescence, higher = more signal
Chain of Neurogenic locus notch homolog protein 3 (Homo sapiens) (Q9UM47 whole entry, looked up): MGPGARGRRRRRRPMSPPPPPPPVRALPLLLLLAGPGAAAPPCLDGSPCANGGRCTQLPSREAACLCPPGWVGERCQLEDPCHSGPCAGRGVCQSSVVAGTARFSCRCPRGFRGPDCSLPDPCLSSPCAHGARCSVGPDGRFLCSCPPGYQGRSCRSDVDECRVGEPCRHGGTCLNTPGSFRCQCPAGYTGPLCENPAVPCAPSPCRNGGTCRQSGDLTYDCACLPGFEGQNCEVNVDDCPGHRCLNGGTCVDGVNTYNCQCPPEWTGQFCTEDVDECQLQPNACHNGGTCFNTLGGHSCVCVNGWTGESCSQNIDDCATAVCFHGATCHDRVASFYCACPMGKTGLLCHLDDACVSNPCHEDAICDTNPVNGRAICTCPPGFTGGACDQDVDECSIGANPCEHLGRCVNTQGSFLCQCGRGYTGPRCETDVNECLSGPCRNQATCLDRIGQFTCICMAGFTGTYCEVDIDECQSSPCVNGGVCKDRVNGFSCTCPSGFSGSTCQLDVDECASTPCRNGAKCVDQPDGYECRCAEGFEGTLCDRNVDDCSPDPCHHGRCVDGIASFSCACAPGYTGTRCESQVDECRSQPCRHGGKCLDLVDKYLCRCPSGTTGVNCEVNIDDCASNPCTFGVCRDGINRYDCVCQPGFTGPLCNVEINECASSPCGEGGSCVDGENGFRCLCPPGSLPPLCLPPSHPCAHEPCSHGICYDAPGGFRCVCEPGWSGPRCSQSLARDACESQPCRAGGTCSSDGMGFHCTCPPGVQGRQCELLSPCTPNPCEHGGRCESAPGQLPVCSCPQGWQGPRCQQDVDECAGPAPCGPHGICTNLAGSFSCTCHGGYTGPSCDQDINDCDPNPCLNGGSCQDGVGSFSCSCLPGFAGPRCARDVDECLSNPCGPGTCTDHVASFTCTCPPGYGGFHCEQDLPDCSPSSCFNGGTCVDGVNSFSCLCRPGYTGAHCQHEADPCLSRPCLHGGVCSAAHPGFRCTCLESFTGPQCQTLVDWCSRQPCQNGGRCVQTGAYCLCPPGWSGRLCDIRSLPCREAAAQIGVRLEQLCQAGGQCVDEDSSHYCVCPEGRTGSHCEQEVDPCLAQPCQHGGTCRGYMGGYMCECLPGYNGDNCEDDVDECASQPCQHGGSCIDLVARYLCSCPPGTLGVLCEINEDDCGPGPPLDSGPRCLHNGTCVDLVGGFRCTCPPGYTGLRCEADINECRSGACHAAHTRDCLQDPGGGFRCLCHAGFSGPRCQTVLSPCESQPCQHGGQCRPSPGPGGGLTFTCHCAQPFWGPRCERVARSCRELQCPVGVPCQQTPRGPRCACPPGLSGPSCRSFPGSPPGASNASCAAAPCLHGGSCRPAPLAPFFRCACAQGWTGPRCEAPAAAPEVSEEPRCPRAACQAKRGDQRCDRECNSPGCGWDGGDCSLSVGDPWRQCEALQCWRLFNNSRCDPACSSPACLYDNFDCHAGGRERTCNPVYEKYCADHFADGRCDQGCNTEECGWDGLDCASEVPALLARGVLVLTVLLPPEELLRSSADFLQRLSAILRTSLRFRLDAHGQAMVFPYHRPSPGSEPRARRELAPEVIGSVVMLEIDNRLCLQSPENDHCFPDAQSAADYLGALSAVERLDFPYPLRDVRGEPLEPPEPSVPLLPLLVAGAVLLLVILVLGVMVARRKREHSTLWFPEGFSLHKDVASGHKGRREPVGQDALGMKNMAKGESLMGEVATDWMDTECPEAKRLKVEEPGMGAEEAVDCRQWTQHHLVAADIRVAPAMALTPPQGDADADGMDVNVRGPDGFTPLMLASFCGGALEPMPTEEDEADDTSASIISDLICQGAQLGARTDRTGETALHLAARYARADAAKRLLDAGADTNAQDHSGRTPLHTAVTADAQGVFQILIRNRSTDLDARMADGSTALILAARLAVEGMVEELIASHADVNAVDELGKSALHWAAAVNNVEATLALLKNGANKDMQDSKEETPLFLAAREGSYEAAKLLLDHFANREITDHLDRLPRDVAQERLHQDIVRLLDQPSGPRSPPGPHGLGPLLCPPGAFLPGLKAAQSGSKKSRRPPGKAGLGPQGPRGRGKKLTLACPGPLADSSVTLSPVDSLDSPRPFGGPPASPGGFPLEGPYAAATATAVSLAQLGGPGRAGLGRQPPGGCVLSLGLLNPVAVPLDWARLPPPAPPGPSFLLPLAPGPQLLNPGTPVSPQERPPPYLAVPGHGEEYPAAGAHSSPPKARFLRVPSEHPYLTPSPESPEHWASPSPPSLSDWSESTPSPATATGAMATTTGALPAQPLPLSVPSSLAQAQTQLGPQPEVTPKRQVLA

[10] = probe aEGFR binding to arrayed compounds – biochemical, biotinylated probe, 635/667 nm fluorescence, primary screen (AID 1097); conditions: small-molecule microarray, higher = more signal;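 also: probe is a biotinylated anti-EGFR antibody binding compounds printed on slides; score combines fluorescence near 667 nm and signal to noise of each spot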

Structure (SMILES)	composite z-score [1]	z-score [2]	z-score [3]	z-score [4]	composite z-score [5]	z-score [6]	composite z-score [7]	composite z-score [8]	composite z-score [9]	composite z-score [10]
Cc1ccc(S[C@]2(C(=O)NC3CC3)CC(=O)N(Cc3cc(C(F)(F)F)cc(C(F)(F)F)c3)[C@@H]2c2ccc(CO)cc2)cc1	1.55	-1.18 (inactive)	-1.51 (inactive)	-2.53 (inactive)	2.27	-0.83 (inactive)	-0.213	0.756	0.58	-0.0772
CC(C)(C)OC(=O)CC[C@@]1(C(=O)NCc2ccccc2)N=C(c2ccc(OCCCO)cc2)O[C@@H]1c1ccccc1	1.55	-5.26 (inactive)	-1.2 (inactive)	0.264 (inactive)	3.54	1.46 (inactive)	0.0717	-0.0633	1.1	0.045
O=C1c2ccccc2[C@](Cc2ccccc2I)(C(=O)NCc2ccccc2)[C@H](c2ccc(CO)cc2)N1Cc1ccccc1C(F)(F)F	1.27	0.417 (inactive)	-1.05 (inactive)	0.304 (inactive)	2.44	1.03 (inactive)	-0.0345	-1.05	-0.785	-0.179
O=C(N1CCCCC1)[C@@]1(CCS(=O)(=O)c2ccccc2)N=C(c2ccc(OCCCO)cc2)O[C@H]1c1ccccc1	1.24	-0.418 (inactive)	-0.938 (inactive)	30.4 (active)	3.63	0.943 (inactive)	0.0971	0.688	1.12	-0.0828
CCCCO[C@H]1C[C@H]2C(Br)=C[C@@]1(CO)C(=O)[C@]21CO1	0.638	-1.48 (inactive)	-2.1 (inactive)	-1.29 (inactive)	-0.0735	2.62 (inactive)	-0.341	0.648	0.237	-0.109
C=CCC(OC(C)=O)[C@@H]1[C@@H](N(Cc2ccc(-c3cccc(C(F)(F)F)c3)o2)C(=O)Cc2ccc(F)cc2)c2cc(OCCCO)ccc2N1C(=O)c1ccc(-c2ccccc2)cc1 (stereo not given in full)	-0.621	-0.182 (inactive)	-0.258 (inactive)	-0.507 (inactive)	0.239	-1.33 (inactive)	-0.166	-0.325	-0.362	-0.238
C=C(CCCC)C(=O)CC[C@@H](OC(=O)c1cccnc1)c1cccc(OCCO)c1	1.12	-0.323 (inactive)	-2.6 (inactive)	-0.2 (inactive)	0.136	0.493 (inactive)	-0.186	0.491	0.145	-0.145
O=C1C[C@@](C(=O)NCCN2CCOCC2)(c2ccc([N+](=O)[O-])cc2)[C@@H](c2ccc(CO)cc2)N1C1CCCCC1	1.55	0.406 (inactive)	-0.824 (inactive)	-0.468 (inactive)	3.07	1.48 (inactive)	0.138	0.515	1.12	0.23
CCN1C(C)=C(C(=O)OC)[C@@H](c2ccccc2)N2C(=O)[C@](O)(C(=O)OC)[C@@H](c3ccccc3)C(C(C)=O)=C12	-0.107	-3.56 (inactive)	-3.03 (inactive)	-2.26 (inactive)	0.241	0.556 (inactive)	0.0417	0.506	0.768	0.186
CN(C)CCCC[C@@H]1NC(=O)[C@@H]2C[C@H](C(=O)O)[C@H](c3ccc(O)cc3)N2C1=O	1.41	-0.937 (inactive)	-1.04 (inactive)	-0.587 (inactive)	0.728	2.71 (inactive)	-0.153	1.01	0.385	-0.0605
CCCC[C@H]1OB(O)C[C@H]2C1=C(COC)C[C@H]1C(=O)N(Cc3ccccc3)C(=O)[C@H]12	-0.0448	-0.776 (inactive)	-1.69 (inactive)	-1.69 (inactive)	0.58	2.71 (inactive)	-0.113	0.321	0.75	-0.0958
CN(C)CCCC[C@@H]1NC(=O)[C@@H]2C[C@H](C(=O)NCCCCCNC(=O)CS)[C@H](c3ccc(O)cc3)N2C1=O	1.42	0.081 (inactive)	-1.42 (inactive)	-0.342 (inactive)	0.863	1.14 (inactive)	-0.0079	1.88	0.208	0.268
O=C1NC(=O)C2C1C=CC(C(O)C=Cc1ccc([N+](=O)[O-])cc1)N2Nc1ccccn1 (stereo not given)	0.403	0.459 (inactive)	1.31 (inactive)	-0.108 (inactive)	1.51	-0.298 (inactive)	0.0866	0.289	-0.135	-0.094
O=C1C2C=CC(C(O)C(c3ccccc3)c3ccccc3)N(Nc3ccc([N+](=O)[O-])cc3)C2C(=O)N1c1ccccc1 (stereo not given)	1.38	0.384 (inactive)	1.86 (inactive)	2.85 (inactive)	3.67	-0.07 (inactive)	0.109	-0.181	1.07	0.121
CO[C@@H]1COC(=O)CC=C[C@@H](C)[C@H](OC)COC(=O)CC=C[C@H]1C	-0.0399	-0.131 (inactive)	-0.761 (inactive)	-0.891 (inactive)	-0.266	0.162 (inactive)	-0.38	1.71	-0.801	-0.158
C[C@@H]1CC[C@H]2C(=O)N3CCC[C@H]3C(=O)N2[C@H]1c1ccc(Br)cc1	-0.455	0.233 (inactive)	-0.228 (inactive)	-0.0146 (inactive)	0.178	0.784 (inactive)	-0.207	0.49	-0.383	-0.166
C=C(/C(=C/C[C@@H](OC(=O)c1ccncc1)c1ccc(CO)o1)c1cnc2ccccc2c1)C(C)C	1.54	-0.0873 (inactive)	-2.27 (inactive)	-0.147 (inactive)	1.1	1.23 (inactive)	-0.0569	1.08	1.09	0.0009
COc1ccc([C@H]2C[C@H]3C(Br)=C[C@]2(OC)C(=O)[C@]32CO2)cc1	-0.378	-0.714 (inactive)	-3.14 (inactive)	-0.577 (inactive)	-0.288	-0.987 (inactive)	-0.159	0.145	0.372	-0.151
CO[C@H]1COC(=O)[C@@H](OCc2ccccc2)C=C[C@H](C)[C@@H](OC)COC(=O)[C@H](OCc2ccccc2)C=C[C@@H]1C	-0.374	-2.92 (inactive)	-2.88 (inactive)	-0.495 (inactive)	-0.233	-0.255 (inactive)	-0.462	0.816	-0.472	-0.188
COc1ccc([Si](C)(C)[C@@H]2[C@@H](CC(=O)N(CCO)Cc3ccccc3)O[C@]3(C(=O)N(Cc4cccc(N5CCC5=O)c4)c4ccccc43)[C@H]2C)cc1	1.56	-1.16 (inactive)	0.463 (inactive)	1.61 (inactive)	1.57	1.48 (inactive)	-0.17	1.33	0.941	-0.135
C/C(=N\O)C(=O)NCCCCCNC(=O)OCc1ccccc1	-0.214	-0.286 (inactive)	-0.966 (inactive)	-1.27 (inactive)	0.63	2.03 (inactive)	-0.0741	0.65	0.996	0.0221
C#CCNC(/C=C/c1ccccc1)CO (stereo not given)	0.142	1.11 (inactive)	0.64 (inactive)	1.24 (inactive)	0.0064	-0.852 (inactive)	-0.0668	0.381	0.447	-0.135
CN1C2C=C(c3ccc(CO)cc3)C(C3C(=O)N(C(N)=O)C(=O)C32)C1c1cccs1 (stereo not given)	0.4	0.697 (inactive)	-1.74 (inactive)	1.21 (inactive)	0.813	1.22 (inactive)	-0.0774	0.198	-0.25	-0.0798
COCCOC(=O)N1C(=O)[C@@]2(c3cc(C#CCC(C(=O)OC)C(=O)OC)ccc31)[C@H](c1ccccc1OCCO)N1[C@H](c3ccccc3)[C@H](c3ccccc3)OC(=O)[C@H]1[C@@H]2C(=O)N1CCCCCCC1	1.51	1.22 (inactive)	0.639 (inactive)	3.35 (inactive)	3.29	-0.366 (inactive)	1.53	1.63	1.11	0.83
COCCOC(=O)N1C(=O)[C@@]2(c3cc(C#CC4(O)CCCCCC4)ccc31)[C@H](C(=O)N1CCCCCCC1)[C@H]1C(=O)O[C@H](c3ccccc3)[C@H](c3ccccc3)N1[C@@H]2c1ccc(O)cc1	1.56	-0.971 (inactive)	-1.1 (inactive)	0.772 (inactive)	2.86	2.34 (inactive)	0.873	0.906	0.995	0.67
COc1cccc([C@@H]2[C@@H](C)CC[C@H]3C(=O)N(C)[C@@H](C(C)C)C(=O)N23)c1	-0.652	-0.0534 (inactive)	-0.719 (inactive)	0.369 (inactive)	0.21	0.652 (inactive)	-0.0113	0.375	0.374	-0.111
CO[C@@H]1COC(=O)CC=C[C@H](C)COC(=O)[C@H](Cc2ccccc2)NC(=O)CC=C[C@H]1C	1.48	-0.346 (inactive)	-0.867 (inactive)	-1.61 (inactive)	-0.844	-0.0298 (inactive)	-0.399	1.6	0.202	-0.0773
CCCNC(=O)[C@@]1(Sc2ccc(C)cc2)CC(=O)N(Cc2ccccc2Cl)[C@@H]1c1ccc(CO)cc1	1.33	-1.08 (inactive)	-3.1 (inactive)	-2.53 (inactive)	1.64	0.298 (inactive)	0.0493	1.06	1.11	-0.0082
CCOC(=O)C1=CCC(c2cccc3ccccc23)N(S(=O)(=O)c2ccc(C)cc2)C1 (stereo not given)	0.614	-0.109 (inactive)	1.4 (inactive)	3.55 (inactive)	1.64	-0.461 (inactive)	0.346	-0.375	0.976	0.211
CO[C@@H]1COC(=O)[C@H](COCc2ccccc2)NC(=O)CC=C[C@@H](C)[C@H](OC)COC(=O)[C@H](COCc2ccccc2)NC(=O)CC=C[C@H]1C	0.0472	0.982 (inactive)	-0.371 (inactive)	0.921 (inactive)	-0.0267	-0.405 (inactive)	-0.226	0.63	-0.511	-0.0605
